Shown are actives, neighbours in structure and some others; about 4.1% of the full set was active somewhere.
ABHD5 PLIN5 PPI = ABHD5-PLIN5 interaction inhibitors, primary screen, cell lysate, split luciferase complementation, luminescence; inhibition, % at 4 µM; Split G. princeps luciferase complementation, 4 h; Perilipin-5 (Homo sapiens) + 1-acylglycerol-3-phosphate O-acyltransferase ABHD5 (Homo …; 360,000 compounds, 0.78% hits;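 active = inhibition above the mean inhibition across every tested compound plus 3 SD, cut at about 22% in these data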
LEDGF integ inh = blockers of LEDGF/p75-dependent integrase strand transfer – biochemical, TR-FRET, high throughput, primary screen; AID 743269, 2014; 370,000 compounds, 0.64% hits; TR-FRET IN-LEDGF/p75 DNA integration, Eu/Cy5; inhibition, % at 3.7 µM;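 active = inhibition above the screen-wide mean plus 3 SD, cut at about 13% in these data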;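 also: signal is the Cy5 over europium emission ratio at 671 and 618 nm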
PRMT1 FP inh = PRMT1 methyltransferase inhibitors, primary screen, biochemical, fluorescence polarization; Protein arginine N-methyltransferase 1 (Homo sapiens), Q99873; 370,000 compounds, 1.3% hits; AID 652257, 2013; recombinant PRMT1, activity-based probe fluorescence polarization; inhibition, % at 2.79 µM;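 active = inhibition above about 21% made by adding two undisclosed values, limit read from the data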
MBD2 DNA inh = inhibitors of MBD2 binding to methylated DNA, primary screen, biochemical, TR-FRET, DNA-binding domain, human; inhibition, % at 4.4 µM; 370,000 compounds, 0.31% hits; Methyl-CpG-binding domain protein 2 (Homo sapiens), Q9UBB5; MBD2 binding to methylated oligonucleotide; in the data active = inhibition above about 13%
Target sequence (Q9UBB5 whole entry, looked up, the tested form may be a part): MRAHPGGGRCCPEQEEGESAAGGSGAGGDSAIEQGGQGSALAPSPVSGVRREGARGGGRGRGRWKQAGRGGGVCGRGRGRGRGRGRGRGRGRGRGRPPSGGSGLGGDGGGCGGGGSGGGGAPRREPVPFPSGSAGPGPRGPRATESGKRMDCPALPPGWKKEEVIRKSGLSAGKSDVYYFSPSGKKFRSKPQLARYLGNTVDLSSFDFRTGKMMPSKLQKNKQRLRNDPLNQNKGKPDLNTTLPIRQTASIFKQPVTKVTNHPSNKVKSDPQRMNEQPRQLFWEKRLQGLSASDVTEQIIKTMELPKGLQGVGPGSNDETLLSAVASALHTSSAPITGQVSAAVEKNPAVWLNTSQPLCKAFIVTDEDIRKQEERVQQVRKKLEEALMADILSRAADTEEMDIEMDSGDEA
rCAG binder = binders of r(CAG) RNA repeats, primary screen, biochemical, fluorescence | r(CAG) RNA repeat, TO-PRO-1 dye displacement fluorescence | inhibition, % at 3 µM | 370,000 compounds, 1.3% hits | AID 651821, 2012;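 active = inhibition above the plate cutoff, the mean of all test compounds on that plate plus 3 SD, cut at about 35% in these data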;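 also: higher means more dye released from RNA so lower well fluorescence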
UHRF1 binding = UHRF1 methylated DNA binding inhibitors, primary screen, counter-screen for MBD2 inhibitor project, biochemical, TR-FRET, human UHRF1, single concentration; inhibition, % at 4.4 µM; AID 687016, 2013; 370,000 compounds, 0.75% hits; UHRF1 binding to methylated oligo; E3 ubiquitin-protein ligase UHRF1 (Homo sapiens), Q96T88; in the data active = inhibition above about 21%;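 also: UHRF1 SRA domain binding a hemimethylated CpG hairpin DNA probe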
rCAG bind conf = small molecules binding CAG repeat RNA – biochemical, fluorescence, confirmation | shares compounds with rCAG binder | r(CAG) RNA repeat, TO-PRO-1 dye displacement fluorescence | inhibition, % at 3 µM | 4,300 compounds, 70% hits;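 active = inhibition above a per-plate cutoff, the mean inhibition of sample wells plus 3 SD, cut at about 35% in these data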;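 also: loss of TO-PRO-1 fluorescence as compound displaces dye from 1x1 AA loop RNA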
dCAG dye counter = displacement of TO-PRO-1 from CAG DNA duplex, counter-screen for rCAG RNA repeat binder project, biochemical, fluorescence, TO-PRO-1 dye, d(CAG) DNA oligo; shares compounds with rCAG binder; d(CAG) DNA oligo TO-PRO-1 dye displacement; inhibition, % at 3 µM; 4,300 compounds, 94% hits; AID 652068, 2013;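 active = inhibition above its plate's cutoff, the mean test-well inhibition plus 3 SD, cut at about 4.8% in these data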;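 also: hits displace the dye from DNA and so lower well fluorescence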
DNA CAG DR = inhibitors of DNA CAG/GTC TO-PRO-1 complex, dose response, counter-screen for rCAG RNA repeat binder project, biochemical, fluorescence, TO-PRO-1 dye | shares compounds with rCAG binder | DNA CAG/GTC duplex TO-PRO-1 dye displacement fluorescence | IC50, µM | 250 compounds, 20% hits; in the data active = IC50 below about 10 µM
Hits are given with their value; – = inactive; · = no result shown.

SMILES	ABHD5 PLIN5 PPI	LEDGF integ inh	PRMT1 FP inh	MBD2 DNA inh	rCAG binder	UHRF1 binding	rCAG bind conf	dCAG dye counter	others
CCOC(=O)CC(=O)CSc1nc2c(sc(=S)n2-c2ccccc2)c(=O)[nH]1	–	–	–	–	41	–	–	5.8
COc1ccc2c(c1)[C@]1(C(=O)N2C)C2=C(CCCC2=O)Oc2cc(C)oc(=O)c21	·	–	–	–	–	–	·	·
O=S(=O)(c1ccc(N2CCOCC2)c(Cl)c1)N1CCOCC1	–	–	–	–	–	–	·	·
O=S(=O)(c1cccs1)N1CCCc2nc(-c3ccc(F)cc3)ccc21	·	–	–	–	–	–	·	·
CCN(CC)C(=O)CSc1nc2c(sc(=S)n2-c2ccccc2)c(=O)[nH]1	–	–	–	–	–	–	·	·
Cc1ccc(F)c(NC(=O)/C(C#N)=C(\O)c2ccc(C(C)(C)C)cc2)c1	–	–	–	–	89	–	90	61
CCOC(=O)[C@@]12CCC3=C1N(CCC3)C(=O)[C@H](CC(=O)NCCCCc1ccccc1)C2	·	–	–	–	–	–	·	·
Cc1ccccc1OCCCC(=O)Nc1ccc(S(=O)(=O)Nc2onc(C)c2C)cc1	–	–	–	–	52.0	–	–	9.4
O=C(Nc1ccc(C(F)(F)F)cc1)OC1CCC12CCC(c1ccccc1)CC2 (configuration not stated)	·	–	–	–	–	–	·	·
Cc1ccc2nc(NC(=O)C3CCN(S(=O)(=O)c4cccs4)CC3)sc2c1	–	–	–	–	–	–	·	·
O=C(OCCN1C(=O)c2cccc3c(N4CCOCC4)ccc(c23)C1=O)c1ccc(Cl)cc1Cl	–	–	–	–	–	–	·	·
Cc1ccc(NC(=O)c2ccccc2NS(=O)(=O)c2ccc(Cl)s2)cc1S(=O)(=O)N1CCOCC1	–	–	–	–	86.6	–	90.1	68.9
Nc1[nH]n2c(=O)cc(-c3ccccc3)nc2c1N=Nc1ccc(S(N)(=O)=O)cc1	–	–	–	–	44	–	–	5.5
COc1ccc(-c2cc(=O)oc3c(C)c(OCc4nn[nH]n4)ccc23)cc1	–	–	–	–	39	–	–	5.7
O=C(NC(=S)Nc1ccc(S(=O)(=O)Nc2nccs2)cc1)c1ccccc1	–	–	–	–	40.6	–	37.2	8.9
CCCCNc1ccc2c(c1)OC[C@H](CC(C)C)NS2(=O)=O	·	–	–	–	–	–	·	·
COC(=O)c1c(NC(=O)C2CCCCC2C(=O)O)sc2c1CCCCC2 (configuration not stated)	–	–	–	–	48	–	–	5.7
COc1ccc([C@@H]2CC=C(C(=O)O)[C@H](c3ccc(F)cc3)N2S(=O)(=O)c2ccc(Cl)cc2)cc1	–	–	–	–	58	–	47	15
CCOC(=O)CSc1nc2c(sc(=S)n2-c2ccc(CC)cc2)c(=O)[nH]1	–	–	–	–	60	–	65	26
CCCCC[C@@H]1C=C(C(=O)O)[C@H](c2cccc(C)c2)N1S(=O)(=O)c1ccc(C)cc1	–	–	–	–	67	–	50	16
CCSCC1COC(c2cccn2Cc2ccc(C)cc2)=N1 (configuration not stated)	–	–	–	–	–	–	·	·
Cc1ccc(-c2csc(NC(=O)c3ccc(F)cc3)c2C(=O)O)cc1	–	–	–	–	63.1	–	39.2	8.8
CC1CN(c2ccnc3cc(Cl)ccc23)CCN1C(=O)c1ccc(Cl)cc1 (configuration not stated)	·	–	–	–	·	–	·	·
COc1ccc(/C=C2\SC(=Nc3ccccc3OC)NC2=O)cc1	–	–	–	–	–	–	·	·
COc1ccc(S(=O)(=O)Nc2ccccc2)cc1	–	–	–	–	–	–	·	·
SMILES	ABHD5 PLIN5 PPI	LEDGF integ inh	PRMT1 FP inh	MBD2 DNA inh	rCAG binder	UHRF1 binding	rCAG bind conf	dCAG dye counter	others
CC(C)(C)c1cc(CCC(=O)NN)cc(C(C)(C)C)c1O	–	–	–	–	–	–	·	·
COc1cc(/C=C2/SC(=NCc3ccccc3)N(Cc3ccccc3)C2=O)ccc1O	–	–	–	–	38	–	42	23
Cc1nnc(N2C(=O)C(O)=C(C(=O)c3ccco3)C2c2ccc(C(C)(C)C)cc2)s1 (configuration not stated)	–	–	–	–	–	–	·	·
O=C(NCc1ccco1)c1ccccc1NS(=O)(=O)c1ccc(Br)s1	–	–	–	–	44.2	–	47.6	16.4
Cc1cc2c(nc1C)CCCN2S(=O)(=O)c1ccc(C(F)(F)F)cc1	·	–	–	–	–	–	·	·
O=C(O)COc1ccccc1/C=N/Nc1ccc(S(=O)(=O)N2CCOCC2)cc1[N+](=O)[O-]	–	–	–	–	52	–	39	9.3
CCN1CCN(Cc2ccc(NC(=O)c3cc(NC(=O)c4cc(C)on4)cc(OC)c3)cc2C(F)(F)F)CC1	–	–	–	–	–	–	·	·
O=C(NCC1CCCCC1)c1cc2ccccc2cc1O	–	–	–	–	–	–	·	·
CCc1nnc(NS(=O)(=O)c2ccc(NC(=O)/C=C/c3ccccc3Cl)cc2)s1	–	–	–	–	85.6	–	82.4	53.7
N=C1SC(c2ccccc2)C(=O)N1c1ncc(Cc2ccccc2Cl)s1 (configuration not stated)	–	–	–	–	58.0	–	71.9	31.5	DNA CAG DR=–
COC(=O)c1cc(-c2cc(Cl)cc(Cl)c2)c(=O)n2c1CCC2	·	–	–	–	–	–	·	·
O=C(COC(=O)c1cc(S(=O)(=O)N2CCCC2)ccc1O)Nc1ccc(SC(F)F)cc1	–	–	–	–	45.5	–	40.4	11.1

Source: PubChem (The Scripps Research Institute Molecular Screening Center)
